Assay outcomes deposited in PubChem by several laboratories.
HIF activator: HIF pathway transcriptional activators, primary screen, cell-based, U2OS HRE-luciferase, luminescence. AID 1910, 2009. U2OS HRE-luciferase reporter; normalized: DMSO 0%, desferrioxamine 100%. 300,000 compounds, 0.32% hits. activation, % at 7.5 µM (by protocol);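 active = mean activation of at least 10% of the iron chelator positive control signal, with at least half of replicates also reaching 10%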
PLCg1 inh: PLC-gamma1 enzyme inhibitors, primary screen, biochemical, fluorescence, purified enzyme; 1-phosphatidylinositol 4,5-bisphosphate phosphodiesterase gamma-1 (Homo sapiens), P19174; fluorogenic substrate; inhibition, % at 12.2 µM; 370,000 compounds, 0.84% hits; AID 720700, 2013; in the data active = inhibition above about 9.5%
PLCb3 inh: human PLC-beta3 inhibitors, primary screen, biochemical, fluorescence. Purified PLC-beta3, fluorogenic substrate. inhibition, % at 12.2 µM. 370,000 compounds, 0.18% hits. AID 720704, 2013; in the data active = inhibition above about 11%;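 note: 0% = median of compound wells on plate and 100% = full blocker control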
CR mimetic SO: reduction of superoxide in aged yeast, primary screen, HTS. 330,000 compounds, 0.18% hits. superoxide response (% of plate mean), % at 10 µM. S. cerevisiae aged cells, superoxide DHE fluorescence; hits give low values;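 active = superoxide response under a set limit, about three screen SD below normal, cut at about 65% in these data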;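 note: yeast aged for seven days with compound at 30 °C before DHE staining; 100% = average MFI of all compound-treated wells on the plate with controls excluded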
sPLA2-III inh: human group III sPLA2 inhibitors, primary screen, biochemical, QFRET, BODIPY PC-A2 liposome substrate; QFRET BODIPY PC-A2 liposome hydrolysis, fluorescence; inhibition, % at 12.2 µM; 370,000 compounds, 0.56% hits; AID 743126, 2013;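 active = inhibition above mean plus 3 SD of compounds lying within the high and low control bounds, cut at about 19% in these data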;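 note: 0% = median of test compound wells and 100% = no enzyme DMSO wells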
AHR activator: AHR activators, primary screen, cell-based, luminescence, luciferase reporter, human; 320,000 compounds, 2.5% hits; AID 2796, 2010; Aryl hydrocarbon receptor (Homo sapiens), P35869; activation, % at 5 µM; AHR-responsive luciferase reporter cells; in the data active = activation above about 47%;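 note: 0% = vehicle wells and 100% = reference agonist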
Active calls of the source: *. Only some compounds are listed: those with a hit (about 3.9% of all), similar ones and a draw of the others.

COc1cccc(Nc2nc(-c3ccccc3O)nc3ccccc23)c1 was read as HIF activator 1, PLCg1 inh -7, PLCb3 inh -15, CR mimetic SO 100, sPLA2-III inh 4 and AHR activator 32.
Screening O=C(c1ccccc1)n1ccc2ccc(-c3ccc4ccn(Cc5ccccc5)c4c3)cc21 returned PLCg1 inh -83, PLCb3 inh -102 and sPLA2-III inh -2.
Screening Cc1cccn2cc(-c3c[nH]c4ccccc34)nc12 returned HIF activator 0, PLCg1 inh -317, PLCb3 inh -486, CR mimetic SO 144, sPLA2-III inh 0 and AHR activator 59*.
Screening CCc1ccc(CCNC(=O)OCCCN2CCC3(CCC(C)CC3)C2=O)cc1 (configuration not stated) returned PLCg1 inh -1, PLCb3 inh 2 and sPLA2-III inh -8.
Screening NC(=O)CCn1c(C(=O)c2cccc([N+](=O)[O-])c2)c2ccccc2[n+]1[O-] returned HIF activator 0, PLCg1 inh 0, PLCb3 inh -1, CR mimetic SO 105, sPLA2-III inh 0 and AHR activator 57*.
Screening CO[C@@H]1CN(C)C(=O)c2ccc(NC(=O)c3ccccc3F)cc2OC[C@@H](C)N(CC2CCOCC2)C[C@@H]1C returned PLCg1 inh 3, PLCb3 inh 11* and sPLA2-III inh 9.
CCN(C(=O)[C@@H](C1CC1)[C@@H](O)c1ccc(C(C)=O)cc1)c1ccccc1 was read as PLCg1 inh 0, PLCb3 inh 1 and sPLA2-III inh 2.
Screening C=CCn1c(O)c(N=NC(=O)CNC(=O)c2cccs2)c2ccccc21 returned HIF activator 0, PLCg1 inh 2, PLCb3 inh 1, CR mimetic SO 103, sPLA2-III inh -4 and AHR activator 61*.
CCOC(=O)[C@@]12CCC3=C1N(CCC3)C(=O)[C@H](CC(=O)NCCCN1CCCC1=O)C2 was read as PLCg1 inh 1, PLCb3 inh 5 and sPLA2-III inh 4.
Screening Cc1ccc2[nH]c3c(=O)n(N)c(C)nc3c2c1 returned HIF activator 0, PLCg1 inh -17, PLCb3 inh -20, CR mimetic SO 104, sPLA2-III inh 3 and AHR activator 48*.
Screening COCC(=O)N(c1ccc(C(C)(C)C)cc1)C(C(=O)NC(C)(C)C)c1cccnc1 (configuration not stated) returned PLCg1 inh 1, PLCb3 inh -1 and sPLA2-III inh 10.
COC(=O)C1=C(C)N(Cc2ccccc2C(F)(F)F)C(=NCc2ccc3c(c2)OCO3)NC1c1ccccc1C(F)(F)F (configuration not stated) was read as PLCg1 inh 4, PLCb3 inh 11* and sPLA2-III inh 2.
Screening CC1CCN(C(=O)COC(=O)c2c[nH]c3ccccc23)CC1 returned PLCg1 inh 2, PLCb3 inh -6 and sPLA2-III inh 0.
`COc1ccc(CCNC(=O)c2[nH]c(C)c(C(C)=O)c2C)cc1OC` gave HIF activator -1, PLCg1 inh 0, PLCb3 inh 3, CR mimetic SO 92, sPLA2-III inh 1 and AHR activator 74*.
COc1cccc(-c2nc(CS(=O)(=O)CC(=O)N3CCN(c4ccccn4)CC3)c(C)o2)c1 was read as HIF activator 0, PLCg1 inh 0, PLCb3 inh 0, CR mimetic SO 94, sPLA2-III inh -18 and AHR activator 57*.
Screening COc1cc(NC(=O)c2cccs2)c(OC)cc1NC(=O)c1cccs1 returned HIF activator 0, CR mimetic SO 108 and AHR activator 57*.
Screening O=c1[nH]c2ccccc2cc1-c1noc(-c2cccnc2)n1 returned HIF activator 0, PLCg1 inh -6, PLCb3 inh -18, CR mimetic SO 104, sPLA2-III inh 9 and AHR activator 73*.
For Cc1nn(-c2cccc(C(F)(F)F)c2)c(=O)c2ccccc12 the results were HIF activator 2, PLCg1 inh 0, PLCb3 inh -3, CR mimetic SO 102, sPLA2-III inh -4 and AHR activator 50*.
Screening O=c1oc2ccccc2n1CSc1nc2ccccc2s1 returned HIF activator 4, PLCg1 inh 0, PLCb3 inh 1, CR mimetic SO 108, sPLA2-III inh -10 and AHR activator 61*.
For C/C=C/COC(=O)c1[nH]c2c(c1C)C(=O)CC(c1ccc(N(C)C)cc1)C2 (configuration not stated) the results were HIF activator 1, PLCg1 inh -3, PLCb3 inh 0, CR mimetic SO 88, sPLA2-III inh 8 and AHR activator 17.
Cc1ccccc1-c1cc(-c2ccccc2O)on1 was read as HIF activator 1, PLCg1 inh 4, PLCb3 inh 3, CR mimetic SO 94, sPLA2-III inh 0 and AHR activator 73*.
CCNC(=O)C(=O)NCC1CCCN1S(=O)(=O)c1cccs1 (configuration not stated) was read as HIF activator -1, PLCg1 inh 3, PLCb3 inh -7, CR mimetic SO 96, sPLA2-III inh 9 and AHR activator -1.
`CCc1noc(C)c1C(=O)Nc1nc2c(C)cccc2s1` gave HIF activator 1, PLCg1 inh -5, PLCb3 inh -12, CR mimetic SO 116, sPLA2-III inh -18 and AHR activator 13.
Screening O=C(Nc1cc2c(cc1C(=O)O)OCCCO2)c1ccc(C(F)(F)F)cc1 returned HIF activator 2, PLCg1 inh -3, PLCb3 inh -10, CR mimetic SO 162, sPLA2-III inh -9 and AHR activator 73*.
For O=[N+]([O-])c1ccccc1/C=N/Nc1nc(N2CCCC2)nc(N2CCCC2)n1 the results were HIF activator 0, PLCg1 inh -1, PLCb3 inh -7, CR mimetic SO 113, sPLA2-III inh 11 and AHR activator 51*.
For O=C(Nc1ccc(F)cc1)c1ccc(C(=O)N2CCCC(O)C2)cc1 (configuration not stated) the results were HIF activator -2, PLCg1 inh -2, PLCb3 inh 3, CR mimetic SO 104, sPLA2-III inh 6 and AHR activator -1.
For CC(CO)(CO)NC(=O)c1ccc(C#Cc2cccc(F)c2)cn1 the results were PLCg1 inh -4, PLCb3 inh -14 and sPLA2-III inh 9.
`CCN(CC)C(=O)c1cc2c(=O)n3ccccc3nc2s1` gave HIF activator 3, PLCg1 inh inactive, PLCb3 inh inactive, CR mimetic SO 102, sPLA2-III inh 9 and AHR activator 10.
For CCCCNS(=O)(=O)/C=C/c1ccccc1CCNC(=O)OC(C)(C)C the results were PLCg1 inh 0, PLCb3 inh 2 and sPLA2-III inh 0.
